The values below come from PubChem BioAssay (Tox21).

Calls of active or inactive are those of the source. Entries that show only a call come without a potency. Calls come from the whole dose curve; as a rule, active = well fitted activation curve with a large enough effect in the repeat runs; inconclusive = weak or mixed curves; inactive = flat fitted curve, though single readings scatter.
Potency is the fitted concentration of half-maximal effect.

A short description of the experiment: A CellTox Green Cytotoxicity Assay to monitor cytotoxicity in HEK293 cells - 0 hour (AID 1224869). Note: nearly all actives have a fitted effect of over 50% in size. Particulars: CellTox Green fluorescence; series mostly up to 76.8 µM. The text has this: National Center for Advancing Translational Sciences [NCATS]
NIH Chemical Genomics Center [NCGC]
U.S. Environmental Protection Agency [EPA]
National Institutes of Environmental Health Sciences [NIEHS]
National Toxicology Program [NTP]
Cell-based models are critical for drug discovery. Determining the natural cytotoxic effects resulting from test compounds is an essential research activity. A CellTox Green Cytotoxicity Assay to monitor cytotoxicity in real time of continues cell culture during 40 hours of the compound treatment was used to screen Tox21 10K library compounds in Hek293 cells. CellTox Green Cytotoxicity Assay is a nonlytic, homogeneous, biofluorescent method to measure cytotoxicity in cell culture after experimental manipulation. The assay system uses a proprietary asymmetric cyanine dye that is excluded from viable cells but preferentially stains the dead cell's DNA. […] Viable cells produce no appreciable increases in fluorescence. Therefore, the fluorescence signal produced by the binding interaction with dead cell DNA is proportional to cytotoxicity.
The mixture of Hek293 cell suspension and reagents were dispensed at 600cells/6 ul/well in 1536-well tissue culture treated black solid bottom plates using a Multidrop dispenser. After the assay plates were incubated at a 37 C/5% CO2 incubator for 5 hours, 23 nL of compounds dissolved in DMSO, positive and negative controls was transferred to the assay plate by a pintool work station. The plates were incubated at 37 C for 40 hours. The fluorescence intensity were measured at 0h, 8h, 16h, 24h, 32h and 40h time points using ViewLux plate reader during compound treatment.
Consider `C=CCCC(=O)/C=C/C1C(C)=CCCC1(C)C` (stereo not given), for which the Potency result is “inactive”.
The same measure, in the same setting: with `C#C[C@]1(OC(C)=O)CC[C@H]2[C@@H]3CCC4=C/C(=N/O)CC[C@@H]4[C@H]3CC[C@@]21CC` the entry was “inactive”.
Same read-out and setting: with `OCC(F)(F)F` the entry was “inactive”; with `COCCOc1cc2cc(C(=O)NC3CCN(C(C)C)CC3)n(CC(=O)Nc3ccc(Cl)cn3)c2cn1`, “inactive”.
The same measure, in the same setting: with `CN1CCC[C@@H]1CCO[C@](C)(c1ccccc1)c1ccc(Cl)cc1` the entry was “inactive”.
As for `NC[C@H]1O[C@H](O[C@H]2[C@H](O[C@@H]3O[C@H](CO)[C@@H](O)[C@H]3O)C(O)[C@H](N)C[C@@H]2N)[C@H](N)[C@@H](O)[C@@H]1O` (stereo not given in full), the cytotoxicity is -7.77% [at 6.97 µM] (inactive).
On to `CCN(CCN)c1cccc(C)c1`, for which the Potency entry is “inactive”.
The same measure, in the same setting: with `O=C(O)c1cc(-c2ccc(F)cc2F)ccc1O` the entry was “inactive”; with `CC(N=C(NC#N)Nc1ccncc1)C(C)(C)C` (stereo not given), “inactive”.
Regarding `OC/C=C/CO`, the Potency entry is “inactive”.
Still for that read-out and setting: under `CCCCCCCCCCCC(=O)OCC(C)OC(=O)CCCCC(=O)O` (stereo not given) stands “inactive”; under `COc1ccc(-c2coc3cc(O)ccc3c2=O)cc1`, “inactive”; under `CC1=Nc2ccccc2C1(C)C`, “inactive”.
Take `O=C(O)O`: the cytotoxicity is 2.74% [at 6.97 µM] (inactive).
`CN(C)C(=O)COC(=O)Cc1ccc(OC(=O)c2ccc(N=C(N)N)cc2)cc1`: the Potency result was “inactive”.
Same read-out and setting: under `O=C1OC2(c3ccc(O)cc3Oc3cc(O)ccc32)c2ccc(N=C=S)cc21` stands 22.3 µM (active); under `CC(C)CCCCCOC(=O)CCS`, “inactive”; under `OC1CCCc2ccccc21` (stereo not given), “inactive”.
The same measure, in the same setting: with `COc1cc(C)ccc1O` the entry was “inactive”; with `C#Cc1ccc(-c2ccccc2F)cc1`, “inactive”; with `Cc1cccc(C)c1NC(=O)c1ccc(N)cc1`, “inactive”.
Same read-out and setting: under `Nc1ccc(C(=O)O)c(O)c1` stands “inactive”.
As for `CCCCCCC1CCCC(=O)O1` (stereo not given), the Potency result was “inactive”.
Same read-out and setting: with `Cc1cccc2cccnc12` the entry was “inactive”; with `C=C(C)c1cccc(C(=C)C)c1`, “inactive”; with `O=C(O)Cc1ccc2c(c1)C(=O)c1ccccc1CO2`, “inactive”.
The same measure, in the same setting: under `CC(C)OC(=O)C(O)(CC(=O)O)CC(=O)O` stands “inactive”.
On the same count and under the same terms, under `C#CC1(O)CC[C@H]2[C@@H]3CCC4=CCCC[C@@H]4[C@H]3CC[C@@]21C` (stereo not given in full) stands “inactive”; under `O=C(O)c1cccc(C(F)(F)F)c1`, “inactive”; under `CC(C)(C)C1CCC(=O)CC1`, “inactive”.
On to `CCOC(=O)c1ccc(C2CCC(NC[C@H](O)COc3ccc(O)c(NS(C)(=O)=O)c3)CC2)cc1` (stereo not given in full), for which the Potency entry was “inactive”.
Consider `C[Si](Cl)(c1ccccc1)c1ccccc1`, for which the Potency result is “inactive”.
`Oc1cc(Cl)cc(Cl)c1Cl`: the Potency entry was “inactive”.
On the same count and under the same terms, with `C=CCn1c(=O)n(CC=C)c(=O)n(CC=C)c1=O` the entry was “inactive”.
Regarding `CCN(CC)c1ccc2c(-c3ccc(S(=O)(=O)O)cc3S(=O)(=O)[O-])c3ccc(=[N+](CC)CC)cc-3oc2c1`, the Potency entry is “inactive”.
Still for that read-out and setting: with `O=C1CCCCCCCCCCCCCCCO1` the figure was 24.5 µM (active); with `CCOc1ccc2ccccc2c1C(=O)N[C@@H]1C(=O)N2[C@@H]1SC(C)(C)[C@@H]2C(=O)O`, “inactive”; with `COC(=O)c1ccccc1C`, “inactive”.
On the same count and under the same terms, with `O=c1oc2cc(O)ccc2c2oc3cc(O)ccc3c12` the entry was “inactive”; with `Cc1cc(C(C#N)c2ccc(Cl)cc2)c(Cl)cc1NC(=O)c1cc(I)cc(I)c1O` (stereo not given), “inactive”.
